Test results taken from PubChem BioAssay (NCI).
Compounds without any hit were thinned out: in the full panel of roughly 83,000, 20% have a hit.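 96-well plates, one dose, 48 hours. Percent growth reported; active if below 10.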 Activity calls are given as the source filed them.

Key:
Experiment in all cases: NCI-60 one-dose screen, 48 h (100 = growth as untreated, 0 = no growth, -100 = all killed)
Settings in all cases: 10 µM unless noted
NCI-H23 lung = system: NCI-H23 lung
NCI-H226 lung = system: NCI-H226 lung
NCI-H322M lung = system: NCI-H322M lung
HOP-62 NSCLC = system: HOP-62 NSCLC
NCI-H460 lung = system: NCI-H460 lung
HOP-92 NSCLC = system: HOP-92 NSCLC
NCI-H522 lung = system: NCI-H522 lung
A549/ATCC NSCLC = system: A549/ATCC NSCLC
786-0 renal = system: 786-0 renal
COLO 205 colon = system: COLO 205 colon

Measured: growth

Cn1c(N2NC(=O)C(N=Nc3ccc(S(N)(=O)=O)cc3)C2=O)nc(-c2ccco2)c(C#N)c1=O (stereo not given)
inactive: NCI-H23 lung 70% | NCI-H226 lung 94.9% | NCI-H322M lung 107% | HOP-62 NSCLC 96.4% | NCI-H460 lung 103% | HOP-92 NSCLC 32.3% | A549/ATCC NSCLC 109% | 786-0 renal 100% | COLO 205 colon 77.1%
active: NCI-H522 lung -40.5%

Oc1cccc(CCc2ccc(Oc3cc(CCc4cccc(O)c4)cc(O)c3O)cc2)c1
inactive: NCI-H23 lung 89% | NCI-H226 lung 84.4% | NCI-H322M lung 81.8% | HOP-62 NSCLC 92.5% | NCI-H460 lung 66.4% | HOP-92 NSCLC 53.5% | A549/ATCC NSCLC 83% | 786-0 renal 92.8% | COLO 205 colon 111%
active: NCI-H522 lung -8.62%

Cc1nn(-c2ccccc2)c(Cl)c1/C=N\N=c1/sc2ccccc2n1C
inactive: NCI-H23 lung 100% | NCI-H226 lung 105% | NCI-H322M lung 97.5% | HOP-62 NSCLC 93.1% | NCI-H460 lung 107% | HOP-92 NSCLC 84.5% | NCI-H522 lung 97.7% | A549/ATCC NSCLC 85.1% | 786-0 renal 92.6% | COLO 205 colon 109%

COc1ccc2c(c1)oc1c(C)c3c(c(C)c12)C(=O)N(CCN1CCOCC1)C3=O
inactive: NCI-H23 lung 101% | NCI-H226 lung 96.4% | NCI-H322M lung 90.9% | HOP-62 NSCLC 101% | NCI-H460 lung 101% | HOP-92 NSCLC 106% | NCI-H522 lung 29.8% | A549/ATCC NSCLC 90.8% | 786-0 renal 102% | COLO 205 colon 109%

Nc1nc(Nc2ccccc2SSc2ccccc2Nc2nc(N)nc(-c3ccc(C(F)(F)F)cc3)n2)nc(-c2ccc(C(F)(F)F)cc2)n1
active: A549/ATCC NSCLC 5.2%
inactive: NCI-H23 lung 31.5% | NCI-H226 lung 55.3% | NCI-H322M lung 88.6% | HOP-62 NSCLC 47.8% | NCI-H460 lung 40% | HOP-92 NSCLC 90.7% | NCI-H522 lung 80% | 786-0 renal 81.4% | COLO 205 colon 86.1%

Nc1c(C(=O)Nc2ccnc3ccccc23)sc2nc3c(cc12)CN(Cc1ccccc1)CC3
inactive: NCI-H23 lung 70.3% | NCI-H226 lung 53.1% | NCI-H322M lung 90.3% | HOP-62 NSCLC 111% | NCI-H460 lung 87.4% | HOP-92 NSCLC 66.7% | NCI-H522 lung 70.1% | A549/ATCC NSCLC 85.1% | 786-0 renal 66.3% | COLO 205 colon 97.3%

O=C1Nc2cc(-c3ccc(NC(=O)c4ccccc4)cc3)ccc2/C1=C/c1ccc[nH]1
inactive: NCI-H23 lung 66.7% | NCI-H226 lung 90.6% | NCI-H322M lung 94.1% | HOP-62 NSCLC 104% | NCI-H460 lung 83.4% | HOP-92 NSCLC 115% | NCI-H522 lung 92.2% | A549/ATCC NSCLC 103% | 786-0 renal 107% | COLO 205 colon 118%

O=C1c2ccc3c4c(ccc(c24)C(=O)N1CCCNCc1ccccc1Cl)C(=O)N(CCCNCc1ccccc1Cl)C3=O
active: NCI-H23 lung -51.9% | NCI-H226 lung -57.1% | NCI-H322M lung -66.2% | HOP-62 NSCLC -19.8% | NCI-H460 lung -52.1% | HOP-92 NSCLC -7.21% | NCI-H522 lung -83.1% | A549/ATCC NSCLC -84.1% | 786-0 renal -32.8% | COLO 205 colon -15.9%

COc1cc2nc(-c3ccc(C(F)(F)F)cc3)cc(OCCN3CCCCC3)c2cc1OC
inactive: NCI-H23 lung 84.7% | NCI-H226 lung 73.2% | NCI-H322M lung 73.1% | HOP-62 NSCLC 69.7% | NCI-H460 lung 46.3% | HOP-92 NSCLC 68.2% | NCI-H522 lung 91.2% | A549/ATCC NSCLC 81% | 786-0 renal 78.7% | COLO 205 colon 27.4%

CCOC(=O)C1=C(C)NC(SCc2cc(=O)oc3ccc(F)cc23)=N[C@@H]1c1cccc2ccccc12
inactive: NCI-H23 lung 94.3% | NCI-H226 lung 103% | NCI-H322M lung 102% | HOP-62 NSCLC 90.8% | NCI-H460 lung 105% | HOP-92 NSCLC 86.7% | NCI-H522 lung 84.8% | A549/ATCC NSCLC 98.9% | 786-0 renal 93.4% | COLO 205 colon 108%

O=C(/C=C/c1ccc(F)cc1)c1ccc(NC(=O)N2CCN(c3cc4c(cc3F)c(=O)c(C(=O)O)cn4C3CC3)CC2)cc1
inactive: NCI-H23 lung 92.8% | NCI-H226 lung 96.1% | NCI-H322M lung 100% | HOP-62 NSCLC 98% | NCI-H460 lung 82.9% | HOP-92 NSCLC 88.5% | NCI-H522 lung 87% | A549/ATCC NSCLC 102% | 786-0 renal 92.4% | COLO 205 colon 115%

CN1[C@@H]2CC[C@H]1/C(=C\c1ccccc1)C(=O)/C2=C/c1ccccc1
inactive: NCI-H23 lung 29.7% | NCI-H226 lung 45.8% | NCI-H322M lung 51.2% | HOP-62 NSCLC 95.8% | NCI-H460 lung 13.8% | HOP-92 NSCLC 84.3% | NCI-H522 lung 48.2% | A549/ATCC NSCLC 45.3% | 786-0 renal 45.3% | COLO 205 colon 12.9%

O=C(Nc1ccc(NC(=O)c2cc(=O)[nH]c3ccccc23)cc1)Nc1cccc(Cl)c1
inactive: NCI-H23 lung 87.9% | NCI-H226 lung 70% | NCI-H322M lung 80.2% | HOP-62 NSCLC 66.2% | NCI-H460 lung 86.3% | HOP-92 NSCLC 81.1% | NCI-H522 lung 84.6% | A549/ATCC NSCLC 93.5% | 786-0 renal 98.3% | COLO 205 colon 90.1%

CCCCCN1C=C/C(=C\C(=O)N2CCCc3ccccc32)c2ccccc21
inactive: NCI-H23 lung 57.5% | NCI-H226 lung 79.3% | NCI-H322M lung 102% | HOP-62 NSCLC 107% | NCI-H460 lung 91.9% | HOP-92 NSCLC 73.5% | NCI-H522 lung 68.5% | A549/ATCC NSCLC 89.4% | 786-0 renal 95.6% | COLO 205 colon 96.8%

Cc1ccc(CNc2c3ccccc3nc3cc(NC(=O)CCN4CCCC4)ccc23)cc1
inactive: NCI-H226 lung 35% | HOP-62 NSCLC 19.9% | 786-0 renal 22.3%
active: NCI-H23 lung -48.1% | NCI-H322M lung 1.8% | NCI-H460 lung -64.7% | HOP-92 NSCLC -0.443% | NCI-H522 lung -41.2% | A549/ATCC NSCLC -36.9% | COLO 205 colon -40.3%

COc1ccc2c(c1)oc1c(C)c3c(c(C)c12)C(=O)N(N)C3=O
inactive: NCI-H23 lung 50.4% | NCI-H322M lung 32.3% | HOP-62 NSCLC 14.8% | HOP-92 NSCLC 29% | NCI-H522 lung 49.5% | A549/ATCC NSCLC 24.1% | COLO 205 colon 39.5%
active: NCI-H226 lung -11.6% | NCI-H460 lung 8% | 786-0 renal -39.6%

C=CCn1c(-c2ccc(-c3nc4ccc(C)cc4[nH]3)cc2)n[nH]c1=S
inactive: NCI-H23 lung 94.6% | NCI-H226 lung 94.1% | NCI-H322M lung 102% | HOP-62 NSCLC 97.7% | NCI-H460 lung 105% | HOP-92 NSCLC 117% | NCI-H522 lung 90.7% | A549/ATCC NSCLC 99.2% | 786-0 renal 107% | COLO 205 colon 120%

Nc1c(S(=O)(=O)O)cc2c3c(cccc13)C(=O)OC2=O
inactive: NCI-H23 lung 94.9% | NCI-H226 lung 105% | NCI-H322M lung 107% | HOP-62 NSCLC 93.9% | NCI-H460 lung 105% | HOP-92 NSCLC 90.7% | NCI-H522 lung 104% | A549/ATCC NSCLC 116% | 786-0 renal 102% | COLO 205 colon 111%

O=c1c2c(c(=O)n1O)c1c3ccc[nH]c3nc1c1nc3[nH]cccc3c12
inactive: NCI-H23 lung 86.7% | NCI-H226 lung 87.1% | NCI-H322M lung 91% | HOP-62 NSCLC 83% | NCI-H460 lung 93.1% | HOP-92 NSCLC 80.1% | NCI-H522 lung 55% | A549/ATCC NSCLC 79.4% | 786-0 renal 87.5% | COLO 205 colon 94.9%

CCN(Cc1ccccc1)c1ccc(C=O)cc1
inactive: NCI-H23 lung 96.3% | NCI-H322M lung 93.9% | HOP-62 NSCLC 108% | NCI-H460 lung 100% | HOP-92 NSCLC 81.9% | NCI-H522 lung 100% | A549/ATCC NSCLC 98.1% | 786-0 renal 102% | COLO 205 colon 113%
active: NCI-H226 lung 2.99%

CCN(CC)c1ccc(C(=O)c2ccccc2)cc1
inactive: NCI-H23 lung 96.4% | NCI-H226 lung 87.9% | NCI-H322M lung 97.9% | HOP-62 NSCLC 91.2% | NCI-H460 lung 104% | HOP-92 NSCLC 89.6% | NCI-H522 lung 87.2% | A549/ATCC NSCLC 89.4% | 786-0 renal 103% | COLO 205 colon 111%

O=C(Cn1c[n+](CC(=O)c2ccc(-c3ccccc3)cc2)c2ccccc21)Nc1cccc2cccnc12
active: HOP-92 NSCLC -4.57% | NCI-H522 lung 2.6% | COLO 205 colon -61.8%
inactive: NCI-H23 lung 23.8% | NCI-H226 lung 50.4% | NCI-H322M lung 77.2% | HOP-62 NSCLC 43.2% | NCI-H460 lung 28.7% | A549/ATCC NSCLC 59.9% | 786-0 renal 44.4%

COc1cc(NC(C)CCCNC(=O)CCC(=O)NCCCNCCCCCCCCNCCCNC(=O)CCC(=O)NCCCC(C)Nc2cc(OC)cc3cccnc23)c2ncccc2c1 (stereo not given)
inactive: NCI-H23 lung 54.4% | NCI-H226 lung 44.5% | NCI-H322M lung 32.9% | HOP-62 NSCLC 85.2% | NCI-H460 lung 87.4% | HOP-92 NSCLC 54.2% | NCI-H522 lung 47.3% | A549/ATCC NSCLC 63% | 786-0 renal 92.6% | COLO 205 colon 14.7%
